Test systems include DU-145 prostate; K-562 leukemia; MALME-3M melanoma; MDA-MB-231 breast; RXF 393 renal; SF-268 CNS; SF-295 CNS; SF-539 CNS; UACC-257 melanoma; M14 melanoma; HCT-15 colon; HT29 colon; SNB-75 CNS; SNB-19 CNS; U251 CNS; PC-3 prostate; SK-MEL-5 melanoma; UACC-62 melanoma; LOX IMVI melanoma; SK-MEL-28 melanoma.
What all share (test): NCI-60 one-dose screen, 48 h (100 = growth as untreated, 0 = no growth, -100 = all killed)
Details in all cases: 10 µM unless noted

About 83,000 compounds went through this panel and 20% of them were active in at least one assay; those are over-represented in the sample as a whole.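 Growth was measured after 48 h exposure to one concentration of compound in 96-well plates. Values under 10 count as active.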 Unmarked numbers belong to inactive results. The source made the active and inactive calls.

Consider `C=C(C)C1CCC2(C)OC2C1` (stereo not given), for which the growth in the assay on DU-145 prostate was 122%; with K-562 leukemia, 135%; in the assay on MALME-3M melanoma it was 95.7%; in the assay on MDA-MB-231 breast, 102%; in the assay with RXF 393 renal it was 204%; in the assay on SF-268 CNS, 115%. Besides, the growth in the assay with SF-295 CNS is 96.7%; in the assay on SF-539 CNS, 103%; with UACC-257 melanoma, 132%; in the assay on M14 melanoma it was 108%; in the assay with HCT-15 colon, 112%; with HT29 colon it was 109%. The growth is 80.4% in the assay on SNB-75 CNS; 110% in the assay with SNB-19 CNS; 118% with U251 CNS; 109% in the assay on PC-3 prostate; 109% in the assay on SK-MEL-5 melanoma; 103% in the assay on UACC-62 melanoma. Moreover, the growth with LOX IMVI melanoma was 108%; with SK-MEL-28 melanoma, 127%.
Regarding `COc1ccc(-c2cc3c4c(nc5ccccc5c4c2)CC(c2cc(OC)c(OC)c(OC)c2)O3)cc1` (stereo not given), the growth in the assay on DU-145 prostate is 35.4%; in the assay on K-562 leukemia, 40.9%; in the assay with MALME-3M melanoma, 20.8%; with MDA-MB-231 breast, 19.6%; in the assay on RXF 393 renal it was -0.548% (active); in the assay with SF-268 CNS, 44.4%. The growth was 42% in the assay on SF-295 CNS; -16% (active) in the assay on SF-539 CNS; 46.3% with UACC-257 melanoma; 57.5% in the assay on M14 melanoma; 45.6% in the assay on HCT-15 colon; 45.2% in the assay with HT29 colon. Also, the growth with SNB-75 CNS was -30% (active); in the assay on SNB-19 CNS it was 40.1%; in the assay on U251 CNS, 54.8%; in the assay with PC-3 prostate, 52.3%; with SK-MEL-5 melanoma, 62.6%; in the assay with UACC-62 melanoma, 52%. In addition, the growth in the assay with LOX IMVI melanoma was 38.4%; in the assay on SK-MEL-28 melanoma, 44%.
Turning to `COc1ccc(C(=O)n2nc(-c3ccccc3)nc2N)cc1OC`, the growth in the assay with DU-145 prostate is 104%; in the assay on K-562 leukemia it was 80.1%; in the assay on MALME-3M melanoma, 102%; with MDA-MB-231 breast it was 85.1%; in the assay with RXF 393 renal, 98.3%; in the assay on SF-268 CNS, 95.4%. Besides, the growth in the assay with SF-295 CNS was 103%; in the assay on SF-539 CNS, 91%; in the assay with UACC-257 melanoma it was 98.4%; in the assay with M14 melanoma, 105%; in the assay with HCT-15 colon, 96.8%; in the assay with HT29 colon, 91.9%. The growth in the assay on SNB-75 CNS was 81.1%; with SNB-19 CNS it was 95.7%; in the assay on U251 CNS, 90.4%; in the assay on PC-3 prostate, 87.9%; in the assay with SK-MEL-5 melanoma it was 93.3%; in the assay with UACC-62 melanoma it was 86.7%. Also, the growth was 91.7% in the assay with LOX IMVI melanoma and 107% in the assay on SK-MEL-28 melanoma.
In the case of `Cc1nc(NC(=O)COc2ccc(/C=C3\Cc4ccc(Cl)cc4C3=O)cc2)sc1C`, the growth in the assay with DU-145 prostate was 112%; with K-562 leukemia, 106%; in the assay on MALME-3M melanoma, 238%; in the assay with MDA-MB-231 breast it was 93.7%; with RXF 393 renal it was 135%; with SF-268 CNS, 119%. Besides, the growth in the assay with SF-295 CNS was 110%; in the assay with SF-539 CNS, 101%; with UACC-257 melanoma, 110%; in the assay with M14 melanoma it was 114%; with HCT-15 colon it was 104%; in the assay with HT29 colon, 114%. For the same compound, the growth with SNB-75 CNS was 108%; in the assay on SNB-19 CNS it was 106%; in the assay on U251 CNS, 99.4%; in the assay with PC-3 prostate it was 91.9%; with SK-MEL-5 melanoma, 111%; in the assay with UACC-62 melanoma, 98.8%. In addition, the results for the growth in the assay with LOX IMVI melanoma and in the assay on SK-MEL-28 melanoma were 72.7% and 132%, respectively.
For `CCCCCCn1c(-c2ccc(C(=O)O/N=C(\N)c3ccc4ccccc4c3)cc2)nc(-c2ccccc2)c1-c1ccccc1`, the growth in the assay with DU-145 prostate is 53.9%; in the assay on K-562 leukemia it was -8.77% (active); in the assay with MALME-3M melanoma, 71.5%; with MDA-MB-231 breast it was 64.4%; with RXF 393 renal it was 35.1%; with SF-268 CNS it was 51.3%. The growth in the assay on SF-295 CNS is 70.1%; in the assay on SF-539 CNS it was 48.8%; in the assay on UACC-257 melanoma it was 82.2%; in the assay on M14 melanoma, 72.7%; in the assay on HCT-15 colon it was 49.3%; with HT29 colon, 74.5%. The growth with SNB-75 CNS was 16%; in the assay with SNB-19 CNS, 68.9%; in the assay with U251 CNS it was 50.2%; with PC-3 prostate, 51.3%; in the assay on SK-MEL-5 melanoma it was 68.2%; in the assay with UACC-62 melanoma it was 61.1%. Moreover, the growth in the assay on LOX IMVI melanoma is -88.6% (active); with SK-MEL-28 melanoma, 72.9%.
Turning to `CN1CCN(c2ccc(-c3ccc4ncc(C#N)c(Nc5ccc(F)c(Cl)c5)c4c3)cn2)CC1`, the growth in the assay with DU-145 prostate is 27.5%; in the assay with K-562 leukemia it was 17.3%; in the assay on MALME-3M melanoma, 27.9%; in the assay on MDA-MB-231 breast it was 77.2%; in the assay with RXF 393 renal, 27.3%; in the assay with SF-268 CNS it was 47.7%. Further, the growth in the assay on SF-295 CNS is 71.5%; in the assay with SF-539 CNS, 60.2%; in the assay with UACC-257 melanoma, 34%; in the assay with M14 melanoma, 30.5%; in the assay on HCT-15 colon, 13.4%; in the assay with HT29 colon, 36.6%. The growth with SNB-75 CNS was 64.1%; with SNB-19 CNS, 74.7%; in the assay with U251 CNS, 57%; with PC-3 prostate it was 58.5%; with SK-MEL-5 melanoma, 82.9%; in the assay on UACC-62 melanoma, 86%. Besides, the growth in the assay on LOX IMVI melanoma was 68.8%; in the assay with SK-MEL-28 melanoma, 70.3%.
Take `C=C1C(=O)O[C@H]2[C@H]1CC/C(COC(=O)CCSSCCC(=O)OC/C1=C/CC[C@@]3(C)O[C@H]3[C@H]3OC(=O)C(=C)[C@@H]3CC1)=C\CC[C@@]1(C)O[C@@H]21`: the growth in the assay on DU-145 prostate is 10.7%; in the assay with K-562 leukemia it was -1.59% (active); in the assay with MALME-3M melanoma, -27.1% (active); in the assay with MDA-MB-231 breast it was -83.7% (active); with RXF 393 renal, -93.6% (active); in the assay on SF-268 CNS, 24.8%. In addition, the growth in the assay with SF-295 CNS was 72.9%; with SF-539 CNS, -63.4% (active); in the assay on UACC-257 melanoma, -7.74% (active); in the assay with M14 melanoma, -10.1% (active); with HCT-15 colon it was -74.2% (active); in the assay on HT29 colon, -78.7% (active). For the same compound, the growth in the assay with SNB-75 CNS is 52.5%; with SNB-19 CNS it was 39.2%; in the assay with U251 CNS, -12% (active); with PC-3 prostate it was -11.6% (active); in the assay on SK-MEL-5 melanoma, 41.7%; in the assay on UACC-62 melanoma, 36.7%. The growth in the assay on LOX IMVI melanoma was -75.8% (active); in the assay with SK-MEL-28 melanoma, -42.8% (active).
As to `COc1cc2cc(Oc3ccc(NC(=O)Nc4ccc(Cl)c(C(F)(F)F)c4)cc3)c(C)nc2cc1OCCN1CCOCC1`, the growth with DU-145 prostate is 25.2%; in the assay on K-562 leukemia, 9.9% (active); in the assay on MALME-3M melanoma, 37.7%; in the assay on MDA-MB-231 breast it was 38.4%; in the assay on RXF 393 renal, 43.7%; in the assay on SF-268 CNS, 32.2%. Also, the growth was 0.751% (active) in the assay on SF-295 CNS; 41.7% in the assay on SF-539 CNS; 14.1% in the assay with UACC-257 melanoma; 19.2% in the assay with M14 melanoma; 13.7% in the assay on HCT-15 colon; 12% with HT29 colon. The growth in the assay with SNB-75 CNS is 53.3%; in the assay on SNB-19 CNS, 24.4%; with U251 CNS, 14.8%; with PC-3 prostate, 13%; in the assay with SK-MEL-5 melanoma, -34.7% (active); in the assay on UACC-62 melanoma it was 29.9%. The growth with LOX IMVI melanoma is 9.99% (active); in the assay on SK-MEL-28 melanoma, 42.9%.

The record behind these values is PubChem BioAssay (NCI).
